Screens deposited in PubChem by National Center for Advancing Translational Sciences (NCATS).
TGFb inhibitor: qHTS for Inhibitors of TGF-b. actives 1.2% (n = 410,000). HepG2 CAGA-GFP TGF-b/SMAD3 reporter, GFP fluorescence, 18 h; TGF-beta stimulated, 500 pg/mL final. Potency, µM (top dose mostly 46.1 µM), for the others: at the top dose activity, negative = inhibition, usual class: inhibitors; further: on the % scale 0 is the no-effect control and ±100 the full control effect; nearly all actives have a fitted effect of over 65% in size
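GFP signal (ex488/em500-530) from TGF-beta-stimulated HEPG2 CAGA-GFP cells, 500 pg/mL final, 18 h at 37 degrees C in DMEM plus 1% FBS, normalized to unstimulated and DMSO-stimulated controls.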
HT1080NT lethal: qHTS for induction of synthetic lethality in tumor cells producing 2HG: qHTS for the HT-1080-NT fibrosarcoma cell line; HT-1080-NT fibrosarcoma viability, CellTiter-Glo ATP luminescence, 48 h; Potency, µM (doses to about 46.1 µM), inactives show at the highest dose activity, negative = less viability, hits mostly cytotoxic; actives 1.6% (n = 360,000);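 further: NT is the 2HG producing partner of a matched IDH1 knockdown line; 0% = DMSO-treated cells and -100% = media-only wells without cells; nearly all actives have a fitted effect of over 55% in size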
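Viability of the 2HG-overproducing fibrosarcoma line after 48 hours of compound exposure at 37 degrees C was determined by luminescence with CellTiter-Glo, and concentration-effect curves were then fitted and categorized.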
TDP1 cell noCPT: qHTS for Inhibitors of human tyrosyl-DNA phosphodiesterase 1 (TDP1): qHTS in cells in absence of CPT; actives 15% (n = 420,000); Potency, µM (titrated, usually from 46.2 µM), inactives show at the top dose activity change, negative = growth inhibition, actives largely listed as inhibitors; DT40 Tdp1-/- hTDP1 cells, no CPT, ATP luminescence, 48 h; further: on the % scale 0 is the no-effect control and ±100 the full control effect; nearly all actives have a fitted effect of over 55% in size
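Chicken DT40 Tdp1-/- cells stably complemented with human TDP1 were seeded at 400 cells/well with DMSO in place of 20 nM camptothecin. After compound pinning, cells grew at least 48 hr at 37 °C; viability read by CellTiter-Glo luminescence.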
HT1080 IDH1KD tx: qHTS for induction of synthetic lethality in tumor cells producing 2HG: qHTS for the HT-1080-IDH1KD cell line; HT-1080 IDH1 knockdown viability, ATP luminescence, 48 h; actives 2% (n = 360,000); Potency, µM (series often up to 46.1 µM), inactives show top-dose activity, negative = toxicity, hits mostly cytotoxic;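 further: 0% = DMSO wells and -100% = cell-free medium wells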
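HT-1080-IDH1KD cells (IDH1 knocked down), 750/well in RPMI with 5% FBS, treated with compound 48 h at 37 degrees C. Viability by CellTiter-Glo luminescence, normalised to DMSO and no-cell wells; concentration-response curves classed.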
TDP1 cell CPT: qHTS for Inhibitors of human tyrosyl-DNA phosphodiesterase 1 (TDP1): qHTS in cells in presence of CPT. actives 12% (n = 420,000). chicken DT40 Tdp1-/-;hTDP1 cells + 20 nM CPT, ATP luminescence, 48 h. AID 686979, 2013. Potency, µM (highest dose often 46.2 µM), for inactives: at the highest dose activity change, negative = growth inhibition, hits mostly inhibitors; further: on the % scale 0 is the no-effect control and ±100 the full control effect; nearly all actives have a fitted effect of over 55% in size
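Cell growth measured by CellTiter-Glo luminescence after a minimum 48 h, 37 C compound exposure with 20 nM CPT in Tdp1-knockout DT40 cells stably expressing hTDP1, seeded 400/well; qHTS titration format.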
HepG2 tox: qHTS for Inhibitors of TGF-b: Cytotox Counterscreen | HepG2 CAGA-GFP viability, ATP luminescence, 18 h | Potency, µM (highest dose often 46.1 µM), for inactives: at the highest dose activity change, negative = cytotoxicity, actives largely listed as cytotoxic | actives 0.76% (n = 410,000) | AID 588856, 2011
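HepG2 CAGA-GFP cells (1000/well, DMEM with 1% FBS) received compound, then TGF-beta at 500 pg/mL final, and were incubated 18 hours at 37 degrees C. Viability was read by CellTiter-Glo luminescence. Media-only wells were set as complete cell-killing and DMSO as no toxicity.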
Active calls of the source: *; ? = inconclusive; · = no result given. This is a sample that favours compounds with a hit; in the whole collection about 17% have one here. The call rests on the fitted dose curve; in most records, active means well fitted curve in the direction sought with a large enough effect; inconclusive means small, poorly fitted or top-dose-only effect, or another doubt; inactive means no such curve, though single readings can be large; an effect the other way counts as inactive or inconclusive. Potency means the concentration at half of the fitted maximal effect.

SMILES	TGFb inhibitor	HT1080NT lethal	TDP1 cell noCPT	HT1080 IDH1KD tx	TDP1 cell CPT	HepG2 tox
CCNC(=O)C1(C)CCCN(C(=O)c2cccnc2Oc2ccccc2)C1 (stereo not drawn)	-5%	17%	-20%	17%	12%	-11%
CC(C)C(=O)Nc1ncc(C(F)(F)F)cc1Cl	3%	-10%	-4%	-10%	-9%	0%
Cc1cc(C)nc(NC(=O)c2c(-c3c(Cl)cccc3Cl)noc2C)n1	-24%	3%	?	3%	-22%	-17%
COc1ccc(NC(=O)COc2ccc(-n3cnnn3)cc2)cc1OC	-1%	2%	23µM*	2%	?	7%
COc1ccc(Nc2cc(C(=O)NC3CCCC3)c3ccccc3n2)c(OC)c1	-27%	-2%	?	-3%	?	0%
COc1cc(CC(=O)OCC(=O)N(C)C2CCCCC2)cc(OC)c1OC	-25%	-3%	21µM*	-1%	?	-5%
Cc1occc1-c1nnc(SCC(=O)Nc2nccs2)n1CCc1ccccc1	-8%	-19%	18µM*	-4%	15µM*	3%
COc1ccc(Cl)cc1-c1cc(C(=O)NCC2CCCCC2)[nH]n1	?	?	12µM*	?	8.2µM*	-14%
c1cc2c(cc1C1CCCCC1)c1c3n2CCN[C@H]3CCC1	·	·	11µM*	·	11µM*	·
Nc1c(C(=O)N2CCCCC2)sc(=S)n1-c1ccccc1	-11%	16%	?	4%	21µM*	-13%
CC(c1nc2ccccc2n1Cc1ccccc1)N1CCCCC1 (stereo not drawn)	-24%	-6%	18µM*	-2%	16µM*	-7%
Cc1ccccc1Nc1nc(N)nc(CN(C)c2ccccc2)n1	0%	-3%	?	-9%	-19%	3%
CCCCCOC(=O)C1=C(C)NC(=O)NC1c1ccc2c(c1)OCO2 (stereo not drawn)	-17%	-15%	-30%	-7%	-13%	-27%
COc1ccc(-c2nc3cc(NC(=O)c4ccc(C)cc4)ccc3o2)cc1Cl	9%	·	?	·	21µM*	-7%
O=C(NCc1ccccc1)c1nc(S(=O)(=O)Cc2ccc(F)cc2)ncc1Cl	?	·	1.5µM*	·	1.3µM*	-112%
CN(CC(=O)Nc1cccc(C(F)(F)F)c1)Cc1ccccc1	7%	1%	9.2µM*	5%	?	-11%
Cc1ccccc1NC(=O)COc1ccccc1C(=O)Nc1ccccc1	·	0%	-30%	-2%	-6%	·
COc1ccc(C2=C(N3CCN(c4cc(Cl)ccc4C)CC3)c3ccccc3C2=O)cc1	-3%	·	?	·	21µM*	-2%
CCCS(=O)(=O)NC(=O)C1(C)CCCN(C(=O)c2ccc(F)cc2Cl)C1 (stereo not drawn)	-13%	?	-6%	9%	-10%	6%
O=C(NC(CC1CCCCC1)C(=O)O)c1ccccc1 (stereo not drawn)	2%	3%	8%	2%	-13%	32%
CCNc1ncc2nc(-c3ccc(F)cc3)c(=O)n(-c3ccccc3)c2n1	·	·	-1%	·	4%	·
Cc1ccc2oc(-c3cc(NC(=O)c4ccco4)ccc3Cl)nc2c1	?	·	?	·	?	-41%
COc1ccccc1N1CCN(c2ncc(C(=O)N3CCN(c4cccc(Cl)c4)CC3)c3ccccc23)CC1	0%	15%	2.6µM*	10%	2.6µM*	-7%
COc1ccccc1-c1nc(-c2ccccn2)no1	6%	21µM*	13µM*	23µM*	13µM*	-100%
COc1cc2[nH]c(=S)nc(NCCc3ccc(S(N)(=O)=O)cc3)c2cc1OC	-6%	29%	0%	3%	0%	0%
SMILES	TGFb inhibitor	HT1080NT lethal	TDP1 cell noCPT	HT1080 IDH1KD tx	TDP1 cell CPT	HepG2 tox
O=[N+]([O-])/C(C=Nc1ccccc1O)=C\Nc1ccccc1O	?	-14%	16µM*	?	8.2µM*	-59%
O=C(CSc1ccc2nnc(CCNC(=O)c3ccccc3)n2n1)NC1CCCC1	-10%	-3%	-8%	2%	-3%	-2%
Cc1ccc2nc(-c3ccc4c(c3)OCCO4)cn2c1	-17%	3.7µM*	1.6µM*	2.3µM*	1.3µM*	-45%
CCCC1CC(C)(c2csc(Nc3ccc(OCC)cc3)n2)OC1=O (stereo not drawn)	?	-25%	15µM*	-23%	13µM*	-28%
Cc1coc2c1c(C)cc1oc(=O)c(CC(=O)NCCCCCC(=O)O)c(C)c12	-2%	-1%	0%	-11%	5%	-4%
COc1ccc(N/N=C(/C)c2cnnc(-c3ccccc3)n2)cc1	3%	2%	?	23%	?	-4%
CCOc1ccc(-c2nc(C#N)c(N3CCCCCC3)o2)cc1	?	-13%	?	7%	21µM*	-21%
C[C@H](CO)N1C[C@H](C)[C@@H](CN(C)S(=O)(=O)c2cn(C)cn2)Oc2ccc(NC(=O)Cn3cnnn3)cc2C1=O	-6%	15%	8%	28%	5%	4%
C=C(CO)C1Cc2c(ccc3c2OC2COc4cc(OC)c(OC)cc4C2C3=O)O1 (stereo not drawn)	·	·	0.24µM*	·	0.3µM*	·
COC(=O)N1C(=O)[C@](c2ccccc2)(C(C)C)N1C(=O)OC	-49%	-1%	?	0%	?	-38%
CC1CCCCN1S(=O)(=O)c1ccc(N(C(=O)c2cnccn2)C(C(=O)NC2CCCCC2)c2cccs2)cc1 (stereo not drawn)	?	-19%	?	-16%	?	-29%
CN(CC(=O)Nc1ccc(Cl)cc1)C(=O)Cc1c(F)cccc1Cl	4%	5%	6%	-11%	13%	-4%
CC1CCC(NC(=O)c2nn(C)c3c2CSc2ccccc2-3)CC1 (stereo not drawn)	-1%	13%	?	16%	?	-6%
